# Measured values reported in PMC13494018.
# Unmarked numbers belong to inactive results. How the calls were made is not given here.
# B1: design_609_7ee6ce64-4629-41e8-bcb4-ba0da017284d_2408_dldesign_0_cycle1_af2pred (protein)
# chain: SSAAEEAAKKVEETAKKIKEEGLPEEEAKKLLSEALLLVADHDSPELAERALKAFEELSKYYPGAAKAAKILKRRLEALKKN
# B2: design_609_7ee6ce64-4629-41e8-bcb4-ba0da017284d_2085_dldesign_0_cycle1_af2pred (protein)
# chain: LEEKLKELRALAKEAAEKAKEEGATKTANLLLKGVEASPLKAVGYVLVAADLLKASEKLKPWAEKLEKAAEEV
# B3: design_609_7ee6ce64-4629-41e8-bcb4-ba0da017284d_2306_dldesign_0_cycle1_af2pred (protein)
# chain: LSENEKLKKAADYTSKAAKLAAEAAKKYKLPPEAVKKAQEAINLLFSSTDKETAEKAVELAKEAAKYMPESVAKKFLELVEKAAEYWS
# B4: design_609_7ee6ce64-4629-41e8-bcb4-ba0da017284d_2040_dldesign_0_cycle1_af2pred (protein)
# chain: EEEEKEKKAKELEKEAVKHREEAFDKIAEGKLEEAKELAEKIRELAKKLEELGEEAKPLADRARKGARAVERLIEAAE
# B5: design_609_7ee6ce64-4629-41e8-bcb4-ba0da017284d_2287_dldesign_0_cycle1_af2pred (protein)
# chain: SDLEATELQIKAARLVAEAKRALAELTPEEGLARAKELFAEAEKAVKAAAKLLSPEAGKALVAALKERSAAILAEAEKAAAA
# B6: design_609_7ee6ce64-4629-41e8-bcb4-ba0da017284d_2471_dldesign_0_cycle1_af2pred (protein)
# chain: MEALKARGDLDVVADQATQIAKLAAEHPELAELGKRAAELAARAKAAQAGDPEETIKKAKELRAERRELVAETKKRLAAL
# B7: design_609_7ee6ce64-4629-41e8-bcb4-ba0da017284d_2409_dldesign_0_cycle1_af2pred (protein)
# chain: SMEEEELRKKADEVAEKAAKIAEEADPELGKKFRERAEKAKKDPVDAYAYYVAQAAKSGGIILEKLGKEEEGKKLKELGKELEKALEE
# B8: design_609_7ee6ce64-4629-41e8-bcb4-ba0da017284d_2421_dldesign_0_cycle1_af2pred (protein)
# chain: AAKEEVEKKAEEVIKKLKEIGEKDPNAKELTDDLIKTLKKEVEKYKDDPEKAKKAVDKAEKTADSLEEAVKY
# B9: design_609_7ee6ce64-4629-41e8-bcb4-ba0da017284d_2350_dldesign_0_cycle1_af2pred (protein)
# chain: SEKKLKAQKEALKLVEEVAKYAEEDPETAPKFGKEKAEEAYKYALELGLSEEEAEKLRKTTLRLVEAEIRGAKLVAEKRKKALE
# B10: design_609_7ee6ce64-4629-41e8-bcb4-ba0da017284d_2406_dldesign_0_cycle1_af2pred (protein)
# chain: ETEKKIKYLKEALYYLHLAIESAKLGSPPEAARRFVEIGIKKALEGDEEVGKELEKLLKELSPEEAAEAGAKLVEERIKELE
# B11: design_609_7ee6ce64-4629-41e8-bcb4-ba0da017284d_2438_dldesign_0_cycle1_af2pred (protein)
# chain: MKEEMIKEAKKLMEEGKKKFEEAVKLPASEAAEASKLMHEGHELLTEAAWLAKKAGDEELAKEAKKARKEAVKKGKEAQAASAAA
# B12: design_609_7ee6ce64-4629-41e8-bcb4-ba0da017284d_2235_dldesign_0_cycle1_af2pred (protein)
# chain: MKAKEEAEKKVEEVVEKGEKKVEEMKGLTAEEAEKVRNEIILEGQEVAAEAKKVDPEVGKKGFEKFRKVGEKAEKAVEEVK
# Target: VTCN1, Q7Z7D3
# Sequence (Q7Z7D3 whole entry): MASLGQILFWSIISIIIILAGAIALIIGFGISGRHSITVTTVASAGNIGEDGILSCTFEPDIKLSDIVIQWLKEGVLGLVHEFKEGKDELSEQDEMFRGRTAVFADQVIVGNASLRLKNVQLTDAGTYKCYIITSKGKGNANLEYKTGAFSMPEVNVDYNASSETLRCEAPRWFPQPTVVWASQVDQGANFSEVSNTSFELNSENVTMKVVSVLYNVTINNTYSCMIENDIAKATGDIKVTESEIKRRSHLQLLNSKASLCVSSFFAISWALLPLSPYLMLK
row,Binder,binding in a display sort
1,B1,not found
2,B2,not found
3,B3,not found
4,B4,not found
5,B5,not found
6,B6,not found
7,B7,not found
8,B8,not found
9,B9,not found
10,B10,not found
11,B11,not found
12,B12,not found
